Data from PubChem BioAssay (NCATS).
Values joined by “and” are separate entries in the source; they are usually repeats but may differ in a detail not shown here. Equal values may be shown once. Results filed as inconclusive are left out. Entries that show only a call come without a potency. The source holds several records for some structures; these can differ, active in one and inactive in another. Active and inactive are the calls of the source. Unless noted, calls come from the whole dose curve; as a rule, active = well fitted curve in the direction sought with a large enough effect; inconclusive = small, poorly fitted or top-dose-only effect, or another doubt; inactive = no such curve, though single readings can be large; an effect the other way counts as inactive or inconclusive.

Assays:
[1] = target: Atrial natriuretic peptide receptor 2 (Homo sapiens) (UniProt P20594); assay: Natriuretic polypeptide receptor (hNpr2) antagonism - Pilot subtype selectivity assay (AID 1347050; calls by dose curve; note: potency is the fitted concentration of half-maximal effect)
Summary of the method: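 Read-out: GloSensor luminescence (CCD imager), baseline vs post-stimulation. HEK293 cells expressing hNpr2; compounds pre-incubated 30-50 min at ambient temperature; hNppC 1 nM final, 20 min.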

[2] = NS1 protein of Zika virus - qHTS assay to identify small molecule inhibitors in human HEK 293 cells (AID 1347053); note: nearly all actives have a fitted effect of over 55% in size; note: potency is the fitted concentration of half-maximal effect
Summary of the method: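 Compound-treated (1 h pre-infection) HEK 293 cells infected with ZIKV MR766, MOI = 0.5; after 24 h at 37 C, NS1 read by TR-FRET; data normalized to uninfected and infected controls.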

[3] = target: T1, Tyrosine-protein phosphatase non-receptor type substrate 1 (Homo sapiens) + Leukocyte surface antigen CD47 (Homo sapiens) (UniProt P78324+Q08722); assay: CD47-SIRPalpha protein protein interaction - LANCE assay qHTS validation (AID 1347057; active = well fitted curve in the direction sought with a large enough effect in the signal ratio, with a control signal flat, not every such curve was filed as active; the % refers to the signal ratio; note: series mostly up to about 38 µM)
Summary of the method: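 Inhibition of soluble CD47/SIRPalpha ectodomain association by titrated compounds, measured as 665/615 nm time-resolved FRET ratio after sequential 30 min room-temperature incubations.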

[4] = target: T1, Tyrosine-protein phosphatase non-receptor type substrate 1 (Homo sapiens) + Leukocyte surface antigen CD47 (Homo sapiens); assay: CD47-SIRPalpha protein protein interaction - HTRF assay qHTS validation (AID 1347058; active = well fitted curve in the direction sought with a large enough effect in the signal ratio, not every such curve was filed as active; the % refers to the signal ratio; note: series mostly up to about 38 µM)
Summary of the method: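 Soluble extracellular domains (6His-CD47, Avi-tag-biotinylated SIRPalpha) in PBS pH 7.4 with 0.05% IGEPAL CA-630. Compounds were preincubated 30 min at RT with CD47 and anti-His-Eu, then SIRPalpha and SAV-XL665 were added. TR-FRET 665/615 ratio.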

[5] = target: T1, Tyrosine-protein phosphatase non-receptor type substrate 1 (Homo sapiens) + Leukocyte surface antigen CD47 (Homo sapiens); assay: CD47-SIRPalpha protein protein interaction - Alpha assay qHTS validation (AID 1347059);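 note: bead proximity luminescence from CD47 binding SIRPalpha after compound preincubation with SIRPalpha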
Summary of the method: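 In PBS (pH 7.4) with 0.05% IGEPAL CA-630, compound is preincubated with biotin-Avi-SIRPalpha ectodomain before His-CD47 ectodomain and affinity beads are added. Light-protected room-temperature incubations; AlphaScreen readout.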

[6] = target: Parathyroid hormone/parathyroid hormone-related peptide receptor (Homo sapiens) (UniProt Q03431); assay: qHTS for PTHR1 Agonists: Optimization Screen against the NCGC LOPAC library (AID 1347079);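 note: GloSensor cAMP luminescence in HEK-293 GP2 cells expressing human PTHR1 with IBMX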
Summary of the method: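 Signal increase flags agonism. GP2 cells, derived from HEK-293, express human PTHR1 and a GloSensor cAMP construct.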

[7] = qHTS of pediatric cancer cell lines to identify multiple opportunities for drug repurposing: Primary screen for TC32 cells (AID 1347089); note: nearly all actives have a fitted effect of over 60% in size
Summary of the method: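 Measured quantity: luminescence from CellTiter-Glo, reflecting metabolically active TC32 cells following 48 h of compound. Curves came straight from multi-point titrations, with 8 or 11 points in primary and 11 in confirmatory screening.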

[8] = qHTS of pediatric cancer cell lines to identify multiple opportunities for drug repurposing: Primary screen for DAOY cells (AID 1347090); note: nearly all actives have a fitted effect of over 55% in size; note: potency is the fitted concentration of half-maximal effect
Summary of the method: (§1)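 Eight- or eleven-point concentration series, 48 h treatment at 37 degrees C in growth media; readout CellTiter-Glo luminescence. Potency and efficacy were taken from the concentration-response curves.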

[9] = qHTS of pediatric cancer cell lines to identify multiple opportunities for drug repurposing: Primary screen for A673 cells (AID 1347092); note: nearly all actives have a fitted effect of over 45% in size; note: potency is the fitted concentration of half-maximal effect
Summary of the method: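 Cells are plated, rested 5 h, dosed by pintool, incubated 48 h, then lysed with CellTiter-Glo and read by luminescence. DMSO is the neutral control; bortezomib at 2.3 uM final is the positive control.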

[10] = qHTS of pediatric cancer cell lines to identify multiple opportunities for drug repurposing: Primary screen for SJ-GBM2 cells (AID 1347091); note: potency is the fitted concentration of half-maximal effect
Summary of the method: as §1

T1 sequence (P78324 whole entry, looked up, the tested form may be a part): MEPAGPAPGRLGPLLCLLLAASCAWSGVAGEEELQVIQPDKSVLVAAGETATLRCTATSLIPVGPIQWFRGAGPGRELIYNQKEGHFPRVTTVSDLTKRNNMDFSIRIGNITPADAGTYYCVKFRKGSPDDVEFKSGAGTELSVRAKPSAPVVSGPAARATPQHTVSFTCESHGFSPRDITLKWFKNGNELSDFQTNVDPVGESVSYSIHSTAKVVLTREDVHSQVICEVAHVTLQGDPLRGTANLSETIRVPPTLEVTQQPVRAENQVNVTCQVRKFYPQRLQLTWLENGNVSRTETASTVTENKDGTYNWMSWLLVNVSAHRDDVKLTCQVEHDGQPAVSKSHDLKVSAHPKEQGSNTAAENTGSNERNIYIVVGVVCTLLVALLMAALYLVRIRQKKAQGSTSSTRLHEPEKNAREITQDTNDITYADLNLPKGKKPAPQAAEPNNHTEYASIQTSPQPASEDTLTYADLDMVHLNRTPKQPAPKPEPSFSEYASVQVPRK
T1 sequence (Q08722 whole entry, looked up, the tested form may be a part): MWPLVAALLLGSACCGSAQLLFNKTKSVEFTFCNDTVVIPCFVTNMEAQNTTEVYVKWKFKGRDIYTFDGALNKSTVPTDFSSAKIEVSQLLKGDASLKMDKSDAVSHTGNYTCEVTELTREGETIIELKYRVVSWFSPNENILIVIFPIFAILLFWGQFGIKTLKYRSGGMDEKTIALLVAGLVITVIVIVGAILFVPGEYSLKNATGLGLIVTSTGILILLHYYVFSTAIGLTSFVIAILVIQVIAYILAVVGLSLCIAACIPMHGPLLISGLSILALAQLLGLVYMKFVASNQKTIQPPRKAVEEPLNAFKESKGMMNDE
Sequence of Atrial natriuretic peptide receptor 2 (Homo sapiens) (P20594 whole entry, looked up): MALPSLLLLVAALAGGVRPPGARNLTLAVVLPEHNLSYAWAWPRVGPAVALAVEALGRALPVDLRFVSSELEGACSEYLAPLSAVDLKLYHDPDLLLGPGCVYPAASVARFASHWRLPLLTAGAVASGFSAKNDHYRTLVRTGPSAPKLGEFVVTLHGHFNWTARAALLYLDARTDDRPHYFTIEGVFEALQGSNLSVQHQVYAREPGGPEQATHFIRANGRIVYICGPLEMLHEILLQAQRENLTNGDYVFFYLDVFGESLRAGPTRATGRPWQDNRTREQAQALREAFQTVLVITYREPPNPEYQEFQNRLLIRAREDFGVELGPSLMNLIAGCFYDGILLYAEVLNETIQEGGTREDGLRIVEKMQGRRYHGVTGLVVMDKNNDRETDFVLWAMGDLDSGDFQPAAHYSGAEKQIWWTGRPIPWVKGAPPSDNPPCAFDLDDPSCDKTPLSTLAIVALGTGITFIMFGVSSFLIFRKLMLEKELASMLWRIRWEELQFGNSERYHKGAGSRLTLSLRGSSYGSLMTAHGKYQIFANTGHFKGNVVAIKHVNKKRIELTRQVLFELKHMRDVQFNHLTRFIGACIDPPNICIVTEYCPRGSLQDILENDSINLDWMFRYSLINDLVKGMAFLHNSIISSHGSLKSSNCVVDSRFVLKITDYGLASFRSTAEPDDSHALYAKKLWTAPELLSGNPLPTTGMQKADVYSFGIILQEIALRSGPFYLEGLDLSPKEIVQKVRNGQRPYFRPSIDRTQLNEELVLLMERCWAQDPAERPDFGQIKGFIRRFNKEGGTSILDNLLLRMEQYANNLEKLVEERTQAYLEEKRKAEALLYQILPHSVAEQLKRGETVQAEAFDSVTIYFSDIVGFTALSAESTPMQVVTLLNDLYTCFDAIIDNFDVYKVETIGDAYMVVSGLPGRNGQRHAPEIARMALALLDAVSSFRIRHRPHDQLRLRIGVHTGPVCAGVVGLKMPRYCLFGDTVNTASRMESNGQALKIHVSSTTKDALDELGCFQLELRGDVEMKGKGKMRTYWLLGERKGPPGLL
Sequence of Parathyroid hormone/parathyroid hormone-related peptide receptor (Homo sapiens) (Q03431 whole entry, looked up): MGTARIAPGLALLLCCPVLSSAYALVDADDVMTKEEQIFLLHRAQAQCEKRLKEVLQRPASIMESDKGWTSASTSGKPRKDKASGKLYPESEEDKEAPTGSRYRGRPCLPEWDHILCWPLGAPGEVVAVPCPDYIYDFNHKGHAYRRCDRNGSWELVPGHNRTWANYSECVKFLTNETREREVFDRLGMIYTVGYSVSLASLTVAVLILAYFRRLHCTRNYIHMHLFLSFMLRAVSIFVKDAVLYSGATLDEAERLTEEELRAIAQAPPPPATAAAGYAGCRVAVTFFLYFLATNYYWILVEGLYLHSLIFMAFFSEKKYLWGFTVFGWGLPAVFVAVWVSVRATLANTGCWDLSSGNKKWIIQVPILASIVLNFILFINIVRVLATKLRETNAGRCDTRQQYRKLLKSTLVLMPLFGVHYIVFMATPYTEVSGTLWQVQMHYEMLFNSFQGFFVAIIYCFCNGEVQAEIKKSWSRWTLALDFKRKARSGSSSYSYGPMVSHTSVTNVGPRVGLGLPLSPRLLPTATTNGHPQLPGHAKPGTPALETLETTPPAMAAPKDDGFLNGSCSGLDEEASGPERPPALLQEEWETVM

| Structure (SMILES) | Potency [1] | Potency [2] | outcome [3] | outcome [4] | Potency [5] | Potency [6] | Potency [7] | Potency [8] | Potency [9] | Potency [10] |
| --- | --- | --- | --- | --- | --- | --- | --- | --- | --- | --- |
| Cc1cc(C(C)(C)C)cc(C)c1CC1=NCCN1 | inactive | inactive | inactive | inactive | inactive | inactive | inactive | inactive | inactive | – |
| O=C(C1CCCCC1)N1CC(=O)N2CCc3ccccc3C2C1 (centres undefined) | inactive | inactive | inactive | inactive | inactive | inactive | inactive | inactive | inactive | inactive |
| COc1nc(C)nc(Cl)c1NC1=NCCN1 | inactive | inactive | inactive | inactive | inactive | inactive | – | inactive | inactive | – |
| Cc1cn([C@H]2C=C[C@@H](CO)O2)c(=O)[nH]c1=O | inactive | inactive | inactive | inactive | inactive | inactive | inactive | – | inactive | inactive |
| CC(C)Cc1ccc(C(C)C(=O)O)cc1 (centres undefined) | inactive | inactive | inactive | inactive | inactive | inactive | inactive | inactive | inactive | inactive |
| COc1ccc(C2CNC(=O)C2)cc1OC1CCCC1 (centres undefined) | inactive | inactive | inactive | inactive | inactive | inactive | – | inactive | inactive | – |
| CC(C)(Oc1ccc(C2CC2(Cl)Cl)cc1)C(=O)O (centres undefined) | inactive | inactive | inactive | inactive | inactive | inactive | – | inactive | – | – |
| COc1cc2nc(N(C)CCCNC(=O)C3CCCO3)nc(N)c2cc1OC (centres undefined) | inactive | inactive | inactive | inactive | inactive | inactive | – | inactive | inactive | inactive |
| Nc1ccn([C@H]2CC[C@@H](CO)O2)c(=O)n1 | inactive | inactive | inactive | inactive | inactive | inactive | – | inactive | inactive | – |
| CCN1CCCC1CNC(=O)c1cc(S(=O)(=O)CC)c(N)cc1OC (centres undefined) | inactive | inactive | inactive | inactive | inactive | inactive | – | inactive | inactive | – |
| Nc1nc2c(ncn2COC(CO)CO)c(=O)[nH]1 | inactive | inactive | inactive | inactive | – | inactive | inactive | inactive | – | – |
| CN(C)c1nc(N(C)C)nc(N(C)C)n1 | inactive | inactive | inactive | inactive | inactive | inactive | – | inactive | inactive | – |
| NC12CC3CC(CC(C3)C1)C2 | inactive | inactive | inactive | inactive | inactive | inactive | inactive | inactive | – | – |
| NCCS(=O)(=O)O | inactive | inactive | inactive | inactive | inactive | inactive | inactive | inactive | inactive | inactive |
| OCCN1CCN(CCCN2c3ccccc3Sc3ccc(C(F)(F)F)cc32)CC1 | inactive | 16.6 µM (active) and inactive | inactive | inactive | inactive | inactive | inactive | inactive | 18.7 µM (active) | 20.9 µM (active) |
| CCC1(c2ccccc2)C(=O)NCNC1=O | inactive | inactive | inactive | inactive | inactive | inactive | – | – | – | inactive |
| CCCCc1oc2ccccc2c1C(=O)c1cc(I)c(OCCN(CC)CC)c(I)c1 | inactive | 29.6 µM (active) and inactive | inactive | inactive | inactive | inactive | – | 5.9 µM (active) | 4.69 µM (active) and 26.6 µM (active) | – |
| CCOC(=O)c1ncn2c1CN(C)C(=O)c1cc(F)ccc1-2 | inactive | inactive | inactive | inactive | inactive | inactive | inactive | inactive | inactive | – |
| CN1CCN(C2=Nc3cc(Cl)ccc3Nc3ccccc32)CC1 | 10.4 µM (active) | inactive | inactive | inactive | inactive | inactive | inactive | inactive | inactive | inactive |
| N[C@@H](Cc1c[nH]c2ccc(O)cc12)C(=O)O | inactive | inactive | inactive | inactive | inactive | inactive | inactive | inactive | inactive | – |
| COc1ccc2c(c1)c(CC(=O)O)c(C)n2C(=O)c1ccc(Cl)cc1 | inactive | inactive | inactive | inactive | inactive | inactive | – | – | – | – |
| O=c1c(-c2ccc(O)cc2)coc2cc(O)cc(O)c12 | inactive | inactive | inactive | inactive | inactive | inactive | – | inactive | – | inactive |
| CNCCCC12CCC(c3ccccc31)c1ccccc12 | inactive | 20.9 µM (active) | inactive | inactive | inactive | inactive | – | – | 21.1 µM (active) and 23.5 µM (active) | – |
| C[C@](N)(Cc1ccc(O)c(O)c1)C(=O)O | inactive | inactive | inactive | inactive | – | inactive | inactive | inactive | – | – |

| Structure (SMILES) | Potency [1] | Potency [2] | outcome [3] | outcome [4] | Potency [5] | Potency [6] | Potency [7] | Potency [8] | Potency [9] | Potency [10] |
| --- | --- | --- | --- | --- | --- | --- | --- | --- | --- | --- |
| Clc1ccc2c(c1)C(N1CCNCC1)=Nc1ccccc1O2 | 8.26 µM (active) | inactive | inactive | inactive | inactive | inactive | inactive | inactive | inactive | inactive |
| O=c1[nH]cc(F)c(=O)[nH]1 | inactive | inactive | inactive | inactive | – | inactive | inactive | inactive | – | – |
| CC12CC3CC(C)(C1)CC(N)(C3)C2 | inactive | inactive | inactive | inactive | – | inactive | inactive | – | – | – |
| Cn1cnc2c1c(=O)[nH]c(=O)n2C | inactive | inactive | inactive | inactive | inactive | inactive | inactive | inactive | – | – |
| CCC1(C)CC(=O)NC1=O (centres undefined) | inactive | inactive | inactive | inactive | inactive | inactive | – | inactive | inactive | – |
| CCc1cccc2c3c([nH]c12)C(CC)(CC(=O)O)OCC3 (centres undefined) | inactive | inactive | inactive | inactive | inactive | inactive | inactive | inactive | inactive | – |
| O=C(Nc1ccc([N+](=O)[O-])cc1Cl)c1cc(Cl)ccc1O | 1.31 µM (active) | inactive and 1.48 µM (active) | inactive | inactive | inactive | inactive | – | 1.46 µM (active) and 1.18 µM (active) | 4.69 µM (active) | 1.3 µM (active) and 743 nM (active) |
| Clc1ccccc1C(c1ccccc1)(c1ccccc1)n1ccnc1 | inactive | inactive | inactive | inactive | inactive | inactive | – | inactive | – | – |
| CN1C2CCC1CC(OC(=O)C(CO)c1ccccc1)C2 (centres undefined) | inactive | inactive | inactive | inactive | inactive | inactive | – | inactive | inactive | – |
| CC(C)NCC(O)COc1ccc(CCOCC2CC2)cc1 (centres undefined) | inactive | inactive | inactive | inactive | inactive | inactive | inactive | inactive | inactive | inactive |
| COc1ccc2[nH]cc(CCNC(C)=O)c2c1 | inactive | inactive | inactive | inactive | – | inactive | – | inactive | inactive | – |
| CC(CCc1ccc(O)cc1)NCCc1ccc(O)c(O)c1 (centres undefined) | inactive | inactive | inactive | inactive | – | inactive | – | inactive | – | inactive |
| CN(C)CCC=C1c2ccccc2C=Cc2ccccc21 | 16.5 µM (active) | inactive | inactive | inactive | – | inactive | – | inactive | – | – |
| Cc1ccc(C(=O)Nc2ccc(S(=O)(=O)O)c3cc(S(=O)(=O)O)cc(S(=O)(=O)O)c23)cc1NC(=O)c1cccc(NC(=O)Nc2cccc(C(=O)Nc3cc(C(=O)Nc4ccc(S(=O)(=O)O)c5cc(S(=O)(=O)O)cc(S(=O)(=O)O)c45)ccc3C)c2)c1 | inactive | inactive | inactive | – | – | inactive | – | inactive | inactive | – |
| COc1cc2nc(N3CCN(C(=O)C4COc5ccccc5O4)CC3)nc(N)c2cc1OC (centres undefined) | inactive | inactive | inactive | inactive | – | inactive | inactive | inactive | 18.7 µM (active) | – |
| Nc1c2c(nc3ccccc13)CCCC2 | inactive | inactive | inactive | inactive | – | inactive | inactive | inactive | inactive | – |
| CN1C(C(=O)Nc2ccccn2)=C(O)c2ccccc2S1(=O)=O | inactive | inactive | inactive | – | – | inactive | – | inactive | inactive | inactive |
| OCCN(CCO)c1nc(N2CCCCC2)c2nc(N(CCO)CCO)nc(N3CCCCC3)c2n1 | inactive | inactive | – | – | inactive | inactive | inactive | – | – | – |
| COc1ccccc1OCCNCC(O)COc1cccc2[nH]c3ccccc3c12 (centres undefined) | inactive | inactive | inactive | inactive | – | inactive | inactive | inactive | inactive | inactive |
| Cn1c(=O)c2[nH]cnc2n(C)c1=O | inactive | inactive | inactive | – | – | inactive | – | inactive | inactive | – |
| NCCc1cnc[nH]1 | inactive | inactive | inactive | inactive | – | inactive | inactive | inactive | inactive | inactive |
| Clc1ccc(C(c2ccccc2Cl)C(Cl)Cl)cc1 (centres undefined) | inactive | inactive and 18.7 µM (active) | inactive | – | – | inactive | – | inactive | 23.5 µM (active) | – |
| CCCNCC(O)COc1ccccc1C(=O)CCc1ccccc1 (centres undefined) | inactive | inactive | inactive | inactive | – | inactive | inactive | inactive | inactive | – |
